# Measurements taken from PubChem BioAssay (NCI).
# The panel holds about 79,000 compounds, 15% with a hit somewhere; the sample as a whole holds those more often. A number with no mark means an inactive call. Activity calls are given as the source filed them. No stated cut-off is given here; in the data, active means growth inhibition above about 70%; inactive means the rest. Where a SMILES comes first, the peptide text is derived from it. Bridges are numbered along the chain shown (N, C = ends). [ ]: non-standard residue; d: D form. Aib = CC(C)(N)C(=O)O; βAla = NCCC(=O)O
# Tests used:
# [1] = NCI Yeast Anticancer Drug Screen. Data for the rad50 strain (AID 155);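 further: 0% = growth of vehicle-only cultures of the same strain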; settings: S. cerevisiae rad50 strain growth inhibition, stronger effect = higher value; at 50.0 µM unless noted
# Procedure, shortened: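 Inhibition values express reduced yeast growth in compound-treated cultures relative to vehicle-treated controls.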
# [2] = NCI Yeast Anticancer Drug Screen. Data for the mec2-1 strain (AID 157); settings: S. cerevisiae mec2-1 strain, stronger effect = higher value; at 50.0 µM unless noted
# Procedure, shortened: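 Compounds were applied to mec2-1 yeast cells. Their growth was then compared with that of vehicle-treated cultures to give growth inhibition.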
# [3] = NCI Yeast Anticancer Drug Screen. Data for the sgs1 mgt1 strain (AID 161);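 further: 0% = growth of cultures given vehicle only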; settings: S. cerevisiae sgs1 mgt1 strain, stronger effect = higher value; at 50.0 µM unless noted
# Procedure, shortened: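 Percent growth inhibition was derived by comparing compound-exposed mutant yeast with vehicle-exposed cultures. The strain carries alterations in DNA damage repair.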
# [4] = NCI Yeast Anticancer Drug Screen. Data for the cln2 rad14 strain (AID 165);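 further: 0% = growth equal to vehicle treated cultures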; settings: S. cerevisiae cln2 rad14 strain, stronger effect = higher value; at 50.0 µM unless noted
# Procedure, shortened: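 Strain: cln2 rad14 yeast, altered in cell cycle control and DNA damage repair. Read-out: growth inhibition vs vehicle.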
# [5] = NCI Yeast Anticancer Drug Screen. Data for the bub3 strain (AID 167); settings: S. cerevisiae bub3 mutant strain, stronger effect = higher value; at 50.0 µM unless noted
# Procedure, shortened: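 Steps: expose the mutant yeast strain to compound; grow alongside vehicle-treated cultures; measure growth; express inhibition against the vehicle cultures.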
# [6] = NCI Yeast Anticancer Drug Screen. Data for the mlh1 rad18 strain (AID 175); settings: S. cerevisiae mlh1 rad18 strain growth inhibition, stronger effect = higher value; at 50.0 µM unless noted
# Procedure, shortened: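 A repair-deficient yeast strain is exposed to test compound, and growth is scored relative to vehicle-treated controls.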
SMILES,growth inhibition [1],growth inhibition [2],growth inhibition [3],growth inhibition [4],growth inhibition [5],growth inhibition [6]
c1cncc(C2c3[nH]c4ccccc4c3CCN2CCCN2CCCCC2)c1 (stereo not given),-5.2%,-36.7%,2.3%,10.7%,-9.55%,-0.5%
CC1(C)NC(=O)C(NC(=O)C(N)CC(=O)O)CCCCNC(=O)CCNC1=O (stereo not given) (H-DK[Aib][βAla]; lactam 2-C; configuration not given here),-4.35%,-67.5%,-32.3%,-10.6%,6.35%,-17.9%
CC(C)(C)NC(=O)CCCl,16.4%,14.4%,16.5%,5.6%,1.8%,41.8%
CCCOC(CCC(=O)NC(C)(C)C)CC(=O)NC(C)(C)C (stereo not given),5.85%,5.45%,6.9%,4.15%,0.55%,-9.9%
CN(C)C1=C(Cl)C(=O)C(=O)c2cccnc21,32.3%,-2.9%,21.4%,5.2%,-16.4%,38.4%
O=C1OCC/C1=C/c1ccc(N=Nc2c(O)ccc3ccccc23)cc1,2.4%,-6.05%,11.1%,5.5%,11.7%,7.05%
CCCCCSC(=O)C(N)=O,10.9%,7.45%,6.7%,-25.8%,-7.45%,4%
Oc1ccc(C(O)CN2CCCC2)cc1O (stereo not given),-15.7%,10.9%,-0.1%,-36.1%,2.7%,-15.3%
CC(C)(C)NC(=O)Nc1ccc2ccccc2c1,-7.7%,3.95%,-8.2%,-68.5%,-24.1%,-11.3%
CS(=O)(=O)Nc1c(-c2ccccc2)oc2ccccc2c1=O,-12.1%,-0.8%,-6.5%,-33.6%,11.3%,-3.85%
O=c1c2cc3c(=O)n4c(cc(-c5ccccc5)c5cc(Cl)ccc54)nc3cc2nc2cc(-c3ccccc3)c3cc(Cl)ccc3n12,14.2%,5.55%,18.9%,14.2%,-1.05%,-9.7%
O=[N+]([O-])c1nccn1CC1OC(n2ccnc2[N+](=O)[O-])C(O)C(O)C1O (stereo not given),0.3%,2.6%,-2.95%,5.9%,25.3%,6.25%
CON1C(=O)C(c2ccccc2)c2ccccc21 (stereo not given),58%,22.6%,47.8%,3.1%,10.7%,6.65%
Cc1[nH]c(=O)nc(N/N=C/c2ccc(Cl)cc2)c1C(=O)NC(C)(CO)CO,-30.6%,-14.6%,-43.5%,-10.4%,16.7%,-3.45%
Cc1ccc(OS(=O)(=O)c2cccc(S(=O)(=O)Oc3ccc(C)cc3)c2)cc1,19.9%,3.35%,8.9%,7.7%,9.45%,6.15%
OC1CN(c2ccc(Br)cc2)CC(O)CN(c2ccc(Br)cc2)C1 (stereo not given),98.7% (active),99.7% (active),99.7% (active),99.5% (active),99.5% (active),99.7% (active)
Cc1cc(O)c(C)c(C)c1O,-4.1%,-12.6%,-6.95%,-12.4%,4%,8.85%
CC1COC(C)(C)P(=O)(c2ccccc2)C1 (stereo not given),-6.9%,-9%,-11.3%,16.2%,-7.15%,-27.4%
CCc1ccc(NN=Nc2ccccc2C#N)cc1,8.1%,15.8%,16.2%,-12.7%,-1.65%,16.8%
Cn1c2ccccc2c2nnc(NCCCO)nc21,18.9%,21.7%,18.8%,43.3%,25%,11.2%

SMILES,growth inhibition [1],growth inhibition [2],growth inhibition [3],growth inhibition [4],growth inhibition [5],growth inhibition [6]
CC1=NN(C(=O)Cc2ccccc2)C(=O)/C1=C\C=C\c1ccccc1,11.3%,-28.2%,-20.6%,-9.2%,-15.2%,-7.85%
N.N.N.N.O=C(O)C1OCCOCCOC(C(=O)O)C(C(=O)O)OCCOCCOC1C(=O)O.[Pt+2].[Pt+2] (stereo not given),-33.2%,-14%,-12.5%,-26.1%,-13.5%,-9.2%
CCOC(=O)C1=C(c2ccccc2)OC(N)=C(C#N)C1c1ccccc1Cl (stereo not given),28.4%,18.7%,24.6%,-21.4%,39.9%,51.5%
CCOCCOC(=O)COc1ccccc1,12.8%,16.4%,17.6%,7%,-7.85%,3.65%
Cc1ccc(N=Nc2ccc(C)cc2NC(=O)c2cccc3ccccc23)cc1,-12.6%,-8%,-12.2%,-90.5%,-1.95%,-2.7%
CN1C(C)(C)CC(=O)C(Br)C1(C)C (stereo not given),-37.8%,-45%,-33.8%,-6.2%,-6.75%,-29.4%
O=NN1C(c2ccccc2)CNC(=O)CC1c1ccccc1 (stereo not given),-27%,-1.4%,-1.65%,-8%,20.6%,-18.2%
O=C1CCC2OC(=O)C3CCCC1C23 (stereo not given),-6.05%,-1.85%,-19%,0.1%,-2.65%,-14.2%
CCN(CC)c1ccc2cc(-c3csc(-c4ccc(N(C)C)cc4)n3)c(=O)oc2c1,26.5%,12.7%,-5.25%,16.9%,-13.1%,-20.3%
OCCN(CCO)c1ncnc2c1sc(=S)n2-c1ccccc1,-0.05%,-32.3%,1.15%,7.9%,-5.65%,7.5%
ClCCN1CCOC1=Nc1ccc2c(c1)CCCC2,-21.2%,-16.9%,2.6%,4.4%,-7.25%,-49.2%
COC(=O)C1(CC(=O)c2c(C)[nH]c3ccccc23)NC(=S)NC(=O)C1C#N (stereo not given),-6.35%,14.7%,-21.1%,-5.15%,-11.1%,26.4%
CCc1ccc(NS(=O)(=O)c2ccccc2[N+](=O)[O-])cc1,31.9%,42.6%,61.8%,25.3%,50.9%,65.5%
CCOC(=O)c1nc2ccccc2c(=O)[nH]1,-1.85%,-5%,1.5%,-32.9%,-8.6%,-2.5%
Cc1cc(=O)[nH]c(NNC(C#N)c2ccc(O)cc2)n1 (stereo not given),-26%,-51.3%,-48.4%,-7.6%,-18.6%,-41.8%
O=S(=O)(Nc1nccs1)c1ccc(NCc2c3ccccc3nc3cc(Cl)ccc23)cc1,13.3%,3.15%,9.75%,-6.65%,-0.2%,25.8%
CN1C(=O)C/C(=C/[N+](=O)[O-])c2ccccc21,3.5%,-1.05%,4.2%,8.05%,3.3%,-18.9%
CN(C)N=Nc1ccc(S(C)(=O)=O)cc1,4.9%,0.6%,1.5%,-22.1%,10.1%,8.1%
Cc1ccc(N2CC(=O)N3CCCC(C)N3C(=O)C2)cc1 (stereo not given),26%,8.85%,14.8%,15.8%,7.05%,10.4%
COc1ccc2c(O)c(Oc3ccccc3)c(=O)oc2c1,0.5%,5%,4.25%,30.9%,15.3%,13.1%
